According to PubChem BioAssay (EPA / NIEHS):
The source made the active and inactive calls. Rule for the calls: active = hit-call score of the fitted dose curve at least 0.9, where 1 is the maximum; inactive = score below 0.9.

Assays:
[1] = ATG_E_Box_CIS: Attagene CIS-FACTORIAL HepG2 Assay for human Enhancer Box (E-box) (AID 2282936); conditions: HepG2 E-box cis-reporter transcription, actives raise or lower the signal
Summary of the method: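 DMSO served as negative control and baseline for bidirectional fitting. Human hepatoma HepG2 cells, transiently transfected with cis-reporter constructs, were dosed 24 h; reporter mRNA read by RT-PCR and capillary electrophoresis.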

[2] = ATG_M_61_CIS: Attagene CIS-FACTORIAL HepG2 Assay for M61 Transcription Factor (Internal Marker) (AID 2282937); conditions: HepG2 Attagene CIS-FACTORIAL M61 internal marker reporter; actives raise or lower the signal
Summary of the method: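 This endpoint serves as an internal background control within a multiplexed HepG2 cis-reporter panel. Cells are exposed for 24 h; reporter mRNA is amplified, fluorescently labelled and sized by capillary electrophoresis, with DMSO as negative control.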

[3] = ATG_EGR_CIS: Attagene CIS-FACTORIAL HepG2 Assay for human Early Growth Response 1 (EGR1) (AID 2282938); conditions: HepG2 Attagene CIS-FACTORIAL EGR reporter mRNA; actives raise or lower the signal
Summary of the method: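 HepG2, transient MRTU transfection (cis promoters), 24 h compound. RNA → RT (oligo-dT) → PCR → 6-FAM labelling → HpaI cut → CE fluorescence. Bidirectional fit, DMSO baseline.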

[4] = ATG_Ets_CIS: Attagene CIS-FACTORIAL HepG2 Assay for human Erythroblast Transformation Specific (ETS) (AID 2282941); conditions: HepG2 ETS cis-reporter transcription, actives raise or lower the signal
Summary of the method: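 After transient cis-reporter transfection, HepG2 cells receive test chemical for 24 h. Reporter mRNA levels, measured by RT-PCR and capillary electrophoresis fluorescence, are analysed bidirectionally relative to the DMSO baseline.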

[5] = ATG_FoxO_CIS: Attagene CIS-FACTORIAL HepG2 Assay for human Forkhead box O (FoxO) (AID 2282943); conditions: HepG2 Attagene cis-reporter, FoxO element, mRNA; actives raise or lower the signal
Summary of the method: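 HepG2, transient MRTU transfection (cis element, endogenous TFs). Dose 24 h. TriZol RNA → oligo(dT) RT → PCR → 6-FAM primer extension → HpaI cut → CE. Gain/loss vs DMSO.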

[6] = ATG_GATA_CIS: Attagene CIS-FACTORIAL HepG2 Assay for human GATA Binding Protein (AID 2282944); conditions: HepG2 GATA cis-element reporter, Attagene multiplex mRNA; actives raise or lower the signal
Summary of the method: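 HepG2 cells transiently transfected with multiplexed cis-element reporter units reflecting endogenous transcription factor activity; reporter mRNA measured after 24 h dosing by RT-PCR, 6-FAM labeling, HpaI digestion and capillary electrophoresis. Bidirectional fitting versus DMSO baseline.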

[7] = ATG_GLI_CIS: Attagene CIS-FACTORIAL HepG2 Assay for human Zinc Finger Protein GLI1 (AID 2282945); conditions: HepG2, Attagene cis-factorial reporter mRNA, GLI element; actives raise or lower the signal
Summary of the method: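 Bidirectional curve fits relative to DMSO, using reporter mRNA levels from RT-PCR plus capillary electrophoresis. Cells were HepG2 transiently carrying cis-regulated reporter constructs, harvested 24 h after dosing.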

[8] = ATG_ISRE_CIS: Attagene CIS-FACTORIAL HepG2 Assay for human Interferon Regulatory Factor 1 (IRF1) binding to an Interferon-Stimulated Response Element (ISRE) (AID 2282948); conditions: HepG2 ISRE cis-reporter (Attagene), mRNA transcription readout; actives raise or lower the signal
Summary of the method: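 Quantitation relies on labelled RT-PCR fragments separated by capillary electrophoresis. Human HepG2 cells bearing cis-promoter reporter constructs were treated 24 h; DMSO served as baseline for bidirectional fitting.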

[9] = ATG_M_32_CIS: Attagene CIS-FACTORIAL HepG2 Assay for M32 Transcription Factor (Internal Marker) (AID 2282949); conditions: HepG2 Attagene cis-factorial M32 reporter, mRNA; actives raise or lower the signal;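 note: background control marker of the multiplexed CIS panel rather than a real target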
Summary of the method: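 Following 24 h chemical exposure of HepG2 cells transiently expressing cis-promoter reporter constructs, reporter transcript levels were determined by RT-PCR with fluorescent labelling and capillary electrophoresis, then fitted bidirectionally against DMSO.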

[10] = ATG_M_06_CIS: Attagene CIS-FACTORIAL HepG2 Assay for M06 Transcription Factor (Internal Marker) (AID 2282950); conditions: HepG2 Attagene CIS-FACTORIAL M06 internal marker reporter; actives raise or lower the signal
Summary of the method: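 HepG2 cells transiently transfected with cis-regulated multiple reporter transcription units were exposed to chemical for 24 h; reporter mRNA was quantified by RT-PCR, 6-FAM primer labelling, HpaI digestion and capillary electrophoresis, fitted bidirectionally against DMSO.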

[11] = biological target: Hypoxia-inducible factor 1-alpha (Homo sapiens) (UniProt Q16665); assay: ATG_HIF1a_CIS: Attagene CIS-FACTORIAL HepG2 Assay for human Hypoxia Inducible Factor 1 (HIF1A) (AID 2282951); conditions: HepG2 Attagene cis-factorial HIF1a reporter transcription; actives raise or lower the signal
Hypoxia-inducible factor 1-alpha (Homo sapiens), sequence (Q16665 whole entry, looked up): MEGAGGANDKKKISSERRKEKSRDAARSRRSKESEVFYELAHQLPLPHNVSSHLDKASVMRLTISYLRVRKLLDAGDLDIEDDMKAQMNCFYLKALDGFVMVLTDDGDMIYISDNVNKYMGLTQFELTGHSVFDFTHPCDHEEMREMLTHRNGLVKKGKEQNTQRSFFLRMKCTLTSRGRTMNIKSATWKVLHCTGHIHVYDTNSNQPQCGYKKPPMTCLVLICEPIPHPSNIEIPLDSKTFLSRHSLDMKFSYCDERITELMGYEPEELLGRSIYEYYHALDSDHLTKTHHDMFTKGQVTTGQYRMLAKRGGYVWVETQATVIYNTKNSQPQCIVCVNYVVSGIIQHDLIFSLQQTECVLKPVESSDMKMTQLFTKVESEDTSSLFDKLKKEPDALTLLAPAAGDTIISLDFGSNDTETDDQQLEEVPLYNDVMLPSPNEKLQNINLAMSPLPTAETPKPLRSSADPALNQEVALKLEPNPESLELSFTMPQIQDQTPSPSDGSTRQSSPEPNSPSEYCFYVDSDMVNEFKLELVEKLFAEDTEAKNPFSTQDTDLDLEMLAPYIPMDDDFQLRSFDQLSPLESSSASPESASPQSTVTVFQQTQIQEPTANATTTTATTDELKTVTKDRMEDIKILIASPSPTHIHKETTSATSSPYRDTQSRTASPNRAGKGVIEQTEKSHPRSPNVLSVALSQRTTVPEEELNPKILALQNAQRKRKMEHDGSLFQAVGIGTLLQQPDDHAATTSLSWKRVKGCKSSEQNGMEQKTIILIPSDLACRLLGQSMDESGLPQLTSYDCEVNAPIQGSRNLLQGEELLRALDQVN
Summary of the method: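 HepG2, transient cis-reporter library, 24 h dosing. RNA → RT (oligo dT) → PCR → 6-FAM primer extension → HpaI → CE. Bidirectional curve fit vs DMSO.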

[12] = biological target: Hepatocyte nuclear factor 6 (Homo sapiens) (UniProt Q9UBC0); assay: ATG_HNF6_CIS: Attagene CIS-FACTORIAL HepG2 Assay for human Hepatocyte Nuclear Factor 6 (HNF6) (AID 2282952); conditions: HepG2 Attagene cis-factorial HNF6 reporter transcription; actives raise or lower the signal
Hepatocyte nuclear factor 6 (Homo sapiens), sequence (Q9UBC0 whole entry, looked up, the tested form may be a part): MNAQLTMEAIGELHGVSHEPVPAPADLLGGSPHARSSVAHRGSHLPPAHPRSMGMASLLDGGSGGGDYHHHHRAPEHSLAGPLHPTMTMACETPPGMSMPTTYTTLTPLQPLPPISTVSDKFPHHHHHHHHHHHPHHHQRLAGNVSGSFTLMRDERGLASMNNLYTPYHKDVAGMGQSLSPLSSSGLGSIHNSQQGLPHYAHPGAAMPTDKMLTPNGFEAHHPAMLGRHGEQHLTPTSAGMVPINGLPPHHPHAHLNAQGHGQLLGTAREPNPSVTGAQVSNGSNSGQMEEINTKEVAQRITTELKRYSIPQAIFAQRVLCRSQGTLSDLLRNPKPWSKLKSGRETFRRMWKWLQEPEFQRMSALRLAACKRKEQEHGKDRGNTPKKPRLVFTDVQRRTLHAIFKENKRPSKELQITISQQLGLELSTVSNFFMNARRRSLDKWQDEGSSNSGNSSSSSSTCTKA
Summary of the method: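 Reporter mRNA induction or loss in HepG2 after 24 h exposure; transient cis-MRTU transfection; fragments quantified by capillary electrophoresis; bidirectional analysis, DMSO as negative control.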

[13] = biological target: Heat shock factor protein 1 (Homo sapiens) (UniProt Q00613); assay: ATG_HSE_CIS: Attagene CIS-FACTORIAL HepG2 Assay for human Heat Shock Transcription Factor 1 (HSE) (AID 2282953); conditions: HepG2 HSE cis-reporter, Attagene RNA transcription; actives raise or lower the signal
Heat shock factor protein 1 (Homo sapiens), sequence (Q00613 whole entry, looked up): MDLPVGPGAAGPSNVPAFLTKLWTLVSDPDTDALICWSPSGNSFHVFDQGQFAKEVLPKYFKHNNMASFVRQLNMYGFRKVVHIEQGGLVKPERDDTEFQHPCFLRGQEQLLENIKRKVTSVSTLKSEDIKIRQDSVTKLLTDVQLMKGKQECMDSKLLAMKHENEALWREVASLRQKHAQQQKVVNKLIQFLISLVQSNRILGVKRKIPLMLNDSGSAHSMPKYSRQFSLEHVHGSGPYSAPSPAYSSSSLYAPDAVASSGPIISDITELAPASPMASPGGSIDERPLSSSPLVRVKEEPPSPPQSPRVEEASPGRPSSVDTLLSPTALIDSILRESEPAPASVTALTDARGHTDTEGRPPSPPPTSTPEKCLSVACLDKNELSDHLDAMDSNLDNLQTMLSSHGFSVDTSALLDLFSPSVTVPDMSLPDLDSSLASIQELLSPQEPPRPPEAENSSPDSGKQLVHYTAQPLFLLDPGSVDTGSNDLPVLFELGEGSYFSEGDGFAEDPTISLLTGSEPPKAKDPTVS
Summary of the method: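 HepG2 cells transiently transfected with multiple reporter transcription units under cis-regulatory promoter control, measuring endogenous transcription factor activity. After 24 h chemical exposure, reporter mRNA quantified by RT-PCR, fluorescent labelling, HpaI digestion and capillary electrophoresis; bidirectional fit versus DMSO.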

[14] = ATG_MRE_CIS: Attagene CIS-FACTORIAL HepG2 Assay for human Metal Responsive Element (MRE) (AID 2282954); conditions: HepG2 MRE cis-reporter transcription, Attagene multiplex; actives raise or lower the signal
Summary of the method: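 After a 24 h chemical exposure, transiently transfected HepG2 cells yield RNA whose reporter sequences are amplified, FAM-labelled and sized by capillary electrophoresis. Curves are fitted bidirectionally relative to DMSO.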

[15] = ATG_M_19_CIS: Attagene CIS-FACTORIAL HepG2 Assay for M19 Transcription Factor (Internal Marker) (AID 2282939); conditions: HepG2 Attagene CIS-FACTORIAL M19 internal marker reporter; actives raise or lower the signal
Summary of the method: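 HepG2 cells transiently transfected with cis-regulated multiple reporter transcription units were dosed for 24 h; reporter mRNA was quantified by RT-PCR, 6-FAM primer-extension labelling, HpaI digestion and capillary electrophoresis, with bidirectional fitting against DMSO baseline.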

[16] = ATG_ERE_CIS: Attagene CIS-FACTORIAL HepG2 Assay for Estrogen Response Element (ERE) (AID 2282940); conditions: HepG2 ERE cis-reporter, Attagene RNA transcript; actives raise or lower the signal
Summary of the method: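 HepG2 cells transiently transfected with cis-promoter-driven multiplexed reporter transcription units report endogenous TF activity. After 24 h compound exposure, reporter mRNA is quantified by RT-PCR with capillary electrophoresis fluorescence; bidirectional fitting versus DMSO baseline.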

[17] = biological target: Hepatocyte nuclear factor 3-beta (Homo sapiens) (UniProt Q9Y261); assay: ATG_FoxA2_CIS: Attagene CIS-FACTORIAL HepG2 Assay for human Forkhead box A2 (FOXA2) (AID 2282942); conditions: HepG2 cis-reporter transcription factor activity, 24 h; actives raise or lower the signal
Hepatocyte nuclear factor 3-beta (Homo sapiens), sequence (Q9Y261 whole entry, looked up): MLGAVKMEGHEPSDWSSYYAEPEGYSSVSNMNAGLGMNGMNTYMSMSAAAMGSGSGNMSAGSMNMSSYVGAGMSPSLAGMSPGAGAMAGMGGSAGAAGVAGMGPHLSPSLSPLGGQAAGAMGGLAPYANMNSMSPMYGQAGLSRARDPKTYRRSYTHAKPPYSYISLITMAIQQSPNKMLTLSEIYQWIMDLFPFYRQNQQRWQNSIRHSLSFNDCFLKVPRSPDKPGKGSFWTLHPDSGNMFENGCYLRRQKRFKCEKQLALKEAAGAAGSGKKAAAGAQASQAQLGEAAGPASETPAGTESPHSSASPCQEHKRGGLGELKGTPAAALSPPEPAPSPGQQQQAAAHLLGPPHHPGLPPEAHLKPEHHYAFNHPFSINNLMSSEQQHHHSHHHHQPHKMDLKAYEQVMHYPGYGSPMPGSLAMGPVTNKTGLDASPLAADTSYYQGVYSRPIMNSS
Summary of the method: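 Cells: HepG2, transient multiplex reporter transfection. Exposure 24 h. Detection: reporter-specific RT-PCR, fluorescent labelling, restriction digest, capillary electrophoresis. Analysis: bidirectional curve fit, DMSO as negative control.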

[18] = ATG_GRE_CIS: Attagene CIS-FACTORIAL HepG2 Assay for human Glucocorticoid Response Elements (GRE) (AID 2282947); conditions: HepG2 GRE cis-reporter, Attagene multiplex mRNA; actives raise or lower the signal
Summary of the method: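 Assay uses human hepatoma HepG2 cells transfected with cis-promoter reporter units, exposed 24 h. mRNA from reporters detected by RT-PCR plus capillary electrophoresis; DMSO serves as negative control and baseline.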

[19] = ATG_PBREM_CIS: Attagene CIS-FACTORIAL HepG2 Assay for human Phenobarbital-responsive Enhancer Module (PBREM) (AID 2282955); conditions: HepG2 PBREM cis-reporter, Attagene multiplexed transcription; actives raise or lower the signal
Summary of the method: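 HepG2, transient MRTU transfection, 24 h dosing; RNA → oligo(dT) RT → PCR → 6-FAM extension → HpaI → CE. Bidirectional fit vs DMSO.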

[20] = biological target: Bile acid receptor (Homo sapiens) (UniProt Q96RI1); assay: ATG_IR1_CIS: Attagene CIS-FACTORIAL HepG2 Assay for human Nuclear Receptor Subfamily 1 Group H Member 4 (NR1H4), IR1 submotif (AID 2282946); conditions: IR1 reporter transcription, actives raise or lower the signal
Bile acid receptor (Homo sapiens), sequence (Q96RI1 whole entry, looked up, the tested form may be a part): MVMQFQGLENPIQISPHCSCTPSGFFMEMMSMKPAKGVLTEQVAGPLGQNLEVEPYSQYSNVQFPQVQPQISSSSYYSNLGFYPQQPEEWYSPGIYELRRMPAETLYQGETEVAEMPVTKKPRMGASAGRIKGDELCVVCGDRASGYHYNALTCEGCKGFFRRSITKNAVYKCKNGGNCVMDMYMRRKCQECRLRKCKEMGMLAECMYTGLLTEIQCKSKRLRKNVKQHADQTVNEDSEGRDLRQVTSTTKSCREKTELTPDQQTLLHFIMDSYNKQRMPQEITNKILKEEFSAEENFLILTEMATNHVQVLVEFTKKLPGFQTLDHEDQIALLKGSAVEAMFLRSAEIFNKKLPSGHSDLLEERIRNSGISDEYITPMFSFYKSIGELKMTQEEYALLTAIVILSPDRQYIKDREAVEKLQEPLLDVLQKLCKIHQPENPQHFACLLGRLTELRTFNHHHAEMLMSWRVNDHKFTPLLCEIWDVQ
Summary of the method: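 Cells (human HepG2) carry transiently transfected cis-promoter reporter transcription units. Compounds are incubated 24 h, total RNA is reverse-transcribed and amplified, and labelled fragments are resolved by capillary electrophoresis. Curves use DMSO as baseline.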

Measured: AC50

O=C1OC(=O)C2C3C=CC(C3)C12 (configuration not stated)
not listed: [15] | [16] | [17] | [18] | [19] | [20]
inactive: all other assays above

C=CCCCCCCCCC(=O)O
not listed: [1] | [11] | [19] | [20]
inactive: all other assays above

Nc1ccc(Nc2ccccc2)cc1
active: [16] 35.1 µM
not listed: [1] | [5] | [11] | [19] | [20]
inactive: all other assays above

O=C(O)CCN(C1(C(=O)NO)CCCC1)S(=O)(=O)c1ccc(Oc2ccc(F)cc2)cc1
not listed: [14] | [15] | [16] | [18] | [19] | [20]
inactive: all other assays above

O=C(CCCCCCCCc1cccnc1)N1CCC(C=C(c2ccccc2)c2ccccc2)CC1
inactive: [1] | [4] | [17] | [5] | [6] | [7] | [18] | [9]
active: [2] 59.8 µM | [3] 17 µM | [8] 16.7 µM | [10] 59.8 µM | [12] 23.9 µM | [13] 15.9 µM

CCCC(=O)OCC
active: [11] 0.171 µM
not listed: [1] | [19] | [20]
inactive: all other assays above

NC(=O)NO
not listed: [5] | [11] | [15] | [16] | [17] | [20]
inactive: all other assays above

O=c1[nH]c2ccc(S(=O)CCN3CCC(Cc4ccc(F)cc4)CC3)cc2o1 (configuration not stated)
active: [3] 121 µM
not listed: [1] | [11] | [14] | [19] | [20]
inactive: all other assays above

COc1ccc(/C=C/S(=O)(=O)NC(=O)c2ccc(C)cc2Cl)cc1
not listed: [5] | [15] | [16] | [19]
inactive: all other assays above

Cc1ccc(O)cc1
not listed: [11] | [14] | [15] | [16]
inactive: all other assays above

CC(C)CC(C)(O)C#CC(C)(O)CC(C)C (configuration not stated)
not listed: [1] | [11] | [15] | [16] | [17] | [19] | [20]
inactive: all other assays above

CC(C)CCCCCCCOC(=O)CCCCC(=O)OCCCCCCCC(C)C
not listed: [1] | [5] | [11] | [16]
inactive: all other assays above

Nc1cccc(N)c1
not listed: [1] | [11] | [15] | [16] | [17] | [18]
inactive: all other assays above

C=CC(=C)CCC=C(C)C
not listed: [1] | [11] | [14] | [15] | [20]
inactive: all other assays above

COCCOCCOCCOC
not listed: [1] | [5] | [14] | [16] | [17] | [19]
inactive: all other assays above

CC(C)=CCC/C(C)=C/CO
not listed: [1] | [11] | [13] | [16] | [19]
inactive: all other assays above

O=C1CCC(N2C(=O)c3ccccc3C2=O)C(=O)N1 (configuration not stated)
not listed: [1] | [11] | [16] | [17] | [19] | [20]
inactive: all other assays above
